# Calls of active or inactive are those of the source. How the source made its calls: active means hit-call score of the fitted dose curve at least 0.9, where 1 is the maximum; inactive means score below 0.9.
# Experiment: ATG_TCF_b_cat_CIS: Attagene CIS-FACTORIAL HepG2 Assay for human T-Cell-Factor with beta-catenin (TCF/b-cat) (AID 2282965)
# Details: HepG2 TCF/beta-catenin cis-reporter transcription, actives raise or lower the signal
# Description: ATG_CIS is a cell-based, multiplexed-readout assay that uses HepG2, a human liver cell line, with measurements taken at 24 hours after chemical dosing in a 24-well plate.ATG_TCF_b_cat_CIS is one of 52 assay component(s) measured or calculated from the ATG_CIS assay. It is designed to make measurements of mRNA induction, a form of inducible reporter, as detected with fluorescence intensity signals by Reverse transcription polymerase chain reaction (RT-PCR) and Capillary electrophoresis technology.Data from the assay component ATG_TCF_b_cat_CIS was analyzed into 1 assay endpoint. This assay endpoint, ATG_TCF_b_cat_CIS, was analyzed with bidirectional fitting relative to DMSO as the negative control and baseline of activity. Using a type of inducible reporter, measures of mRNA for gain or loss-of-signal activity can be used to understand the reporter gene at the transcription factor-level as they relate to the gene TCF7 and TCF7L2 and LEF1 and TCF7L1. Furthermore, this assay endpoint can be referred to as a primary readout, because this assay has produced multiple assay endpoints where this one serves a reporter gene function. To generalize the intended target to other relatable targets, this assay endpoint is annotated to the dna binding intended target family, where the subfamily is HMG box protein.
# Human liver HepG2 cells are transiently transfected with multiple reporter transcription units (MRTUs) in 6-well plates using FuGene 6 reagent (Roche; 3 ml FuGene/1 mg DNA). The MRTU constructs are regulated by a cis-regulating element (promoter). […] A major difference between the CIS and TRANS system is that in CIS activities of endogenous TFs are measured, whereas the TRANS assay evaluates changes in activities of exogenous, chimeric NR-Gal4 proteins. […] At the end of 24 hour incubation, total RNA was isolated using TriZol reagent (Invitrogen). The isolated RNA is then reverse-transcribed using oligo(dT) primer and Mo-MLV reverse transcriptase (Invitrogen) with DNAse I (Ambion) treatment for 30 min. The one-tenth of the produced cDNA was amplified by PCR using Taq DNA polymerase (Invitrogen) and two reporter sequence-specific primers. The PCR products were fluorescently labeled by primer extension with 6-arboxyfluorescein (6-FAM) 5'-labeled reporter sequence-specific primer (2 min at 95 C, 20 s at 68 C and 10 min at 72 C) and these products were digested with 5U of HpaI (New England Biolabs) for 2h at 37 C. The fragments were purified using Qiaquick PCR columns (Qiagen), analyzed on an ABI 3130xL genetic analyzer (Applied Biosystems) with peak positions identified by using a set of X-rhodamine (ROX)-labeled MapMarker1000 molecular weight standards (BioVentures). The raw capillary electrophoresis data was processed using Attagraph software (Attagene).
Compound,outcome,AC50
CCCOC(=O)c1c(Cl)c(Cl)c(Cl)c(Cl)c1C(=O)OCCC,inactive,–
CCOCCOCCOCC,inactive,–
Nc1ccc(N)c2c1C(=O)c1ccccc1C2=O,inactive,–
Cc1ccc2c(c1)C(=O)OC2=O,inactive,–
Nc1c(S(=O)(=O)O)cc(Br)c2c1C(=O)c1ccccc1C2=O,inactive,–
[O-]n1ccccc1=S.[O-]n1ccccc1=S.[Zn+2],inactive,–
Cc1ccc(S(N)(=O)=O)cc1,inactive,–
CCCCCCCCc1ccc(S(=O)(=O)O)cc1,inactive,–
COC(C)(C)CC(C)=O,inactive,–
CC=Cc1ccc(OC)c(OC)c1,inactive,–
O=C(O)CNc1ccccc1,inactive,–
CCCC[O][Al]([O]CCCC)[O]CCCC,inactive,–
CCC1CCCCC1,inactive,–
C=C1C[C@]23C[C@@]1(O)CC[C@H]2[C@@]12C=C[C@H](O)[C@@](C)(C(=O)O1)[C@H]2[C@@H]3C(=O)O,inactive,–
COc1cc(C(C)C)ccc1C,inactive,–
CCc1cc(Cc2cc(CC)cc(C(C)(C)C)c2O)c(O)c(C(C)(C)C)c1,inactive,–
COCCc1ccc(OCC(O)CNC(C)C)cc1 (stereo not given),inactive,–
CCC(C)S (stereo not given),inactive,–
CN(C)CCOc1ccc(/C(=C(/CCCl)c2ccccc2)c2ccccc2)cc1,inactive,–
CN(C)C(=S)SC(=S)N(C)C,inactive,–

Compound,outcome,AC50
CC1C2CC(CC2C2CCCC(O)C2)C1(C)C (stereo not given),inactive,–
C=CCN(CC=C)CC=C,inactive,–
OCC(O)c1ccccc1 (stereo not given),inactive,–
CS(=O)(=O)OCCCCOS(C)(=O)=O,inactive,–
CCCCCCCCC=CCCCCCCCC1=NCCN1CCO,inactive,–
Cc1cc(S(=O)(=O)O)ccc1N=Nc1c(O)ccc2ccccc12,inactive,–
OCc1cccc(Oc2ccccc2)c1,inactive,–
O=Cc1ccccc1S(=O)(=O)O,inactive,–
CSc1c(Cl)c(Cl)c(Cl)c(Cl)c1Cl,–,50.3 µM (active)
O=C1OC[C@H](Cc2cccc(O)c2)[C@H]1Cc1cccc(O)c1,inactive,–
C/C=C(\C)C(=O)OCCc1ccccc1,inactive,–
CCCCCCCCCCCC(=O)OCC(O)CO (stereo not given),inactive,–
CCCSc1ccc2nc(NC(=O)OC)[nH]c2c1,inactive,–
CCCCCCC(C)(C)S,inactive,–
CCOC(=O)c1ccc(N)cc1,inactive,–
CCCC[P+](CCCC)(CCCC)CCCC,inactive,–
Cc1[nH]c(=O)c(C#N)cc1-c1ccncc1,inactive,–
CCc1cc(C(C)(C)C)c(O)c(C(C)(C)C)c1,inactive,–
CCOC(=O)C1OC1c1ccccc1 (stereo not given),–,48 µM (active)
Cc1cc(CCC(=O)OCCOCCOCCOC(=O)CCc2cc(C)c(O)c(C(C)(C)C)c2)cc(C(C)(C)C)c1O,inactive,–
